This is part of a sample that, as a whole, favours compounds with a hit. Of some 83,000 tested, about 20% had one in any assay.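 Single-dose data. Exposure time 48 hours. Values below 10 considered active.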 The source made the active and inactive calls.

This test deals with NCI-H322M lung. The experiment in a line: NCI-60 one-dose screen, 48 h (100 = growth as untreated, 0 = no growth, -100 = all killed). The settings on record: 10 µM unless noted. The method, then:
Growth inhibition of the NCI-H322M human Non-Small Cell Lung tumor cell line is measured as a screen for anti-cancer activity. Cells are grown in 96 well plates and exposed to the test compound for 48 hours. Compounds are tested at a single concentration, which is 10^-5 M for most compounds. The reported endpoint is percent growth (GI% or GIPRCNT), where numbers from 0 - 100% represent growth inhibition, and numbers from -100% - 0 represent cell death. For example, a value of 40 represents 60% growth inhibition. A value of 0 means no net growth occurred over the course of the experiment. A value of -40 indicates 40% of cells at the beginning of the experiment died by the end of the experiment. A value of -100 means all cells are dead at the end of the experiment.
NCI-60 Human Tumor Cell Lines Screen was performed using the standard one-dose NCI protocol, which is described in more detail at https://dtp.cancer.gov/discovery_development/nci-60/default.htm.
Compounds with GIPRCNT values below 10 were considered active. Activity score was based on GIPRCNT using the following formula: […]
Score is 0 for GIPRCNT values of 100 or above, 50 for GIPRCNT values of 0, and 100 for GIPRCNT values of -100.
As for `Nc1c(Br)cc(O)c2c1C(=O)c1ccccc1C2=O`, the growth was 98.7% (inactive).
The result for `Oc1cccnc1CN1CCCC1` reads 102% (inactive); that for `OCCOc1ccc(-c2cc(-c3ccccn3)nc(-c3ccccn3)c2)cc1`, 9.08% (active); that for `Cc1ccc(S(=O)(=O)CCCl)cc1`, 128% (inactive).
For `CC(c1ccccc1)N1C(=O)CSC1=S` (stereo not given), the growth was 74.9% (inactive).
The result for `Cc1cc(NC(=O)c2ccccc2)c(Cl)cc1N` reads 97.7% (inactive); that for `CCCCc1ccc2nc(NC(=O)OC)[nH]c2c1`, 50.2% (inactive).
Turning to `CCN(C(C)=O)c1ccc([N+](=O)[O-])cc1`, the growth is 103% (inactive).
With `OC(CBr)CCBr` (stereo not given), the growth is 101% (inactive).
The result for `CC(C)=CCC[C@@H](C)[C@H]1CC[C@@]2(C)C3=C(CC[C@]12C)[C@@]1(C)CC[C@H](O)C(C)(C)[C@@H]1CC3` reads 122% (inactive).
The result for `COc1cccc(C(=O)NNC(=O)c2cccc3ccccc23)c1` reads 122% (inactive).
For `CC(=O)N=c1ccc2nc3c(cc(N)c4ccccc43)oc-2c1`, the growth was 3.7% (active).
Consider `Nc1c(O)c(S(=O)(=O)O)c(O)c2c1C(=O)c1ccccc1C2=O`, for which the growth was 39% (inactive).
The result for `OCCNc1ccccc1` reads 104% (inactive); that for `C=CCS(C)(=O)=O`, 102% (inactive).
In the case of `OC(CCN1CCCCC1)(c1ccccc1)c1ccccc1` it was 97.6% (inactive); in that of `COC(=O)C1=C(C)C(=O)CC1`, 115% (inactive).
On to `OCC1OC(n2ccc3c2ncn2ncnc32)C(O)C1O` (stereo not given), for which the growth is 38.4% (inactive).
Consider `Nc1ccc(F)cc1F`, for which the growth is 97.4% (inactive).
In the case of `CC(=O)c1cccc(O)c1` it was 106% (inactive); in that of `COC(CCCl)c1ccc(Cl)cc1` (stereo not given), 97.5% (inactive).
`NNc1ncccn1`: the growth was 105% (inactive).
Turning to `COc1ccc(/C=N/NC(=O)COCC(=O)N/N=C/c2ccc(OC)cc2)cc1`, the growth was 113% (inactive).
In the case of `CC1=CC(=Nc2ccc(N(C)C)cc2)C=C(C)C1=O`, the growth was 95.8% (inactive).
In the case of `Cc1onc(-c2c(F)cccc2Cl)c1-c1ncc(-c2ccc(Br)cc2)o1` it was 61.9% (inactive); in that of `CNc1ccccc1C(N)=O`, 97.3% (inactive); in that of `C=CCN1CCCC1=O`, 89.3% (inactive).
The result for `Cc1ccc(Cc2ccc(C)cc2)cc1` reads 98.3% (inactive); that for `NC(CCl)=NCC12CC3CC(CC(C3)C1)C2`, 20.1% (inactive).
On to `ClCc1cccc2c(CCl)cccc12`, for which the growth is -4.83% (active).
As to `CCOC(=O)c1ccc(NC(C)=O)o1`, the growth is 108% (inactive).
In the case of `C/C(Cc1ccccc1)=N\O` it was 110% (inactive); in that of `CC12CCC3c4ccc(O)cc4CCC3C1CCC2=O` (stereo not given), 113% (inactive); in that of `NCCCN1CCCC1=O`, 96.9% (inactive).
The result for `S=c1nc(-c2ccccn2)c(-c2ccccn2)n[nH]1` reads 103% (inactive).
With `CCOC(C=O)OCC`, the growth was 104% (inactive).
In the case of `O=C(NC1CCCCC1)c1ccc(Cl)cc1` it was 98.1% (inactive).
The result for `CCC(C)c1c(N)n(S(=O)(=O)c2ccc(C)cc2)oc1=O` (stereo not given) reads 123% (inactive); that for `O=Cc1c(O)c2ccccc2[nH]c1=O`, 112% (inactive).
As to `CCC(=O)C1C(=O)c2ccccc2C1=O`, the growth is 102% (inactive).
